Measurements as given in the supplement of paper PMC6555819.

System: PPARg:RXRa (NR concentration 180 nM, RXRa partner concentration 90 nM)
Experiment: PBM binding z-score (relative to random genomic background probes); higher = stronger binding; sequences stand for … in GC…GCGATTGACAGCGTAGAATGAAGG
Outline: (§1)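 Binding z-scores take random background probes as their reference. They come from custom Agilent 4×180K protein-binding microarrays incubated 1 h with ligand-free nuclear receptor dimers, with antibodies against each partner (one per run) detecting binding. Scanned fluorescence was regression-normalized.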

Sequence | PBM binding z-score
TTACTAAGGTGAAGGTCGTTGATCCCTCTGTAGA | 5.8
AGATGTAGGTTAAGGGTCATTCAGGTTGGTTCGC | 11
CCGACTGGGCCATCAGGTCATTGATATCAACGTT | 1.69
CAAACTAGGACACGAAAGGTCAAAGTCGAATGAC | 6.54
CCTAGCAGGCCAGGGTAACTCAAGCATTTCGCTT | -0.112
TCTAGTTGGTCAAAGCTCACACACTCGAAATGCG | 2.21
TCTTGTAGATCAACAGGAGGTTAAGACAGATCGA | 0.205
TCTAGTTGCTCAAAGGTCACACACTCGAAATGCG | 6.32
TCTGCTAGGTCAACGATGGACAGCTAATCTGCTA | 2.78
GCTGCTAGGTCAGGTTTGTCAGCTAACGGGTACG | 0.265
CCTGCTGGGTCAATGGTCAGCTAAAGCAGCTCGC | 3.53
GCAGACAAGTGAAACGCAGGTAACTCAGGGTGGC | 0.44
TCGAGTAGGTTACCAATGGGGCGTTCAGCTTTCT | -0.0878
CCTCGGAGGCCAACAGGAGGTCAGAGCTGCCAGA | 0.0544
GTACCAAAGTGAATAGGTCGTTGATGAGTAGGCG | 0.56
GCTCGGAGGACAAGGTCAGAGTTTTGTCCGTAGA | 0.985
TAGCCTAGGCCAGATCGGGCCAGTATACGCTATA | 0.0311
GCGACTGGGGCAAAGCAGGTTACCTTAAGGTTGG | 0.947
GCATATAGGTAATACAAGGTGAAAGTGCGATTGT | 1.96
CCTACTGGGCCACGAAAGGTCATTGAATCAGTGA | 4.56

Sequence | PBM binding z-score
TCGAGTAGGATACCAATGGGGCATTCAGCTTTCT | -0.0828
TCTGCTAGGTCAACGATGGTCAGCTAATCTGCTA | 2.69
CACCCTAGGTCAGGGCCAGTATAGGAGGAACGTT | 1.36
CGAACTAGATCAAGGACAGTGAATCTCCGCACGC | 0.599
ATACCAAGGTGATCGTGACGTCGTTGATACTAAC | 0.582
CCGACTGGAGCAAGGTTACCATAACGCACAGCCA | 1.3
CCTACTGGGACAAAGGTCATTGATTCCAATGCTC | 11.8
CCATACAGGTGAGAAGGTAACTCAGCCTCGATTA | 1.03
ATACCAAGGTGATCGTGAGGTCGTTGATACTAAC | 0.613
TTCCCAAGGTGAAAGGTCGTTGATGCACGCCTTG | 7.9
TAGCCTCGGTCATGGGCCAGTATACCACGCGAAC | 0.374
CCTTACGGGTCACTCCAGGTTATCGCATCGGAGT | 3.02
TCTAGCAGGCCAGAGGGTCACTAAAGAGGTACGG | 1.48
TCTTGTAGATCAAGCAGGTTAAGAAGGCCTGAGT | -0.304
GTACCAATGTGAATAGGTCGTTGATGAGTAGGCG | 0.47
ACAGCCAGGTGATGAAGGTAACTCAGGCTATCAT | 0.565
CGAACGAGGGCACGAGTTGATAGCAAATGCCGAT | 2.4
TCGAGTAGGTTATGGGCATTCAGAATGGCGTCGA | 0.399
TCTGCTAGGTCAACGACGGTCAGCTAATCTGCTA | 2.09
TGGATGAGGTTATAAGATCAGGGAACGTTGCAAA | 0.897

System: PPARg:RXRa 270nM:90nM, anti-RXR (NR concentration 270 nM, RXRa partner concentration 90 nM)
Experiment: as above
Outline: as §1

Sequence | PBM binding z-score
TTACTAAGGTGAAGGTCGTTGATCCCTCTGTAGA | 6.91
AGATGTAGGTTAAGGGTCATTCAGGTTGGTTCGC | 9.78
CCGACTGGGCCATCAGGTCATTGATATCAACGTT | 2.75
CAAACTAGGACACGAAAGGTCAAAGTCGAATGAC | 6.27
CCTAGCAGGCCAGGGTAACTCAAGCATTTCGCTT | -0.182
TCTAGTTGGTCAAAGCTCACACACTCGAAATGCG | 4.31
TCTTGTAGATCAACAGGAGGTTAAGACAGATCGA | 1.36
TCTAGTTGCTCAAAGGTCACACACTCGAAATGCG | 6.78
TCTGCTAGGTCAACGATGGACAGCTAATCTGCTA | 3.12
GCTGCTAGGTCAGGTTTGTCAGCTAACGGGTACG | 0.692
CCTGCTGGGTCAATGGTCAGCTAAAGCAGCTCGC | 4.63
GCAGACAAGTGAAACGCAGGTAACTCAGGGTGGC | -0.661
TCGAGTAGGTTACCAATGGGGCGTTCAGCTTTCT | 1.06
CCTCGGAGGCCAACAGGAGGTCAGAGCTGCCAGA | 0.339
GTACCAAAGTGAATAGGTCGTTGATGAGTAGGCG | 0.234
GCTCGGAGGACAAGGTCAGAGTTTTGTCCGTAGA | 1.89
TAGCCTAGGCCAGATCGGGCCAGTATACGCTATA | -1.24
GCGACTGGGGCAAAGCAGGTTACCTTAAGGTTGG | 1.35
GCATATAGGTAATACAAGGTGAAAGTGCGATTGT | 2.57
CCTACTGGGCCACGAAAGGTCATTGAATCAGTGA | 5.1

Sequence | PBM binding z-score
TCGAGTAGGATACCAATGGGGCATTCAGCTTTCT | -0.0523
TCTGCTAGGTCAACGATGGTCAGCTAATCTGCTA | 3.14
CACCCTAGGTCAGGGCCAGTATAGGAGGAACGTT | 1.08
CGAACTAGATCAAGGACAGTGAATCTCCGCACGC | -0.0723
ATACCAAGGTGATCGTGACGTCGTTGATACTAAC | 0.302
CCGACTGGAGCAAGGTTACCATAACGCACAGCCA | 1.66
CCTACTGGGACAAAGGTCATTGATTCCAATGCTC | 10.3
CCATACAGGTGAGAAGGTAACTCAGCCTCGATTA | 1.68
ATACCAAGGTGATCGTGAGGTCGTTGATACTAAC | 0.439
TTCCCAAGGTGAAAGGTCGTTGATGCACGCCTTG | 7.35
TAGCCTCGGTCATGGGCCAGTATACCACGCGAAC | 0.188
CCTTACGGGTCACTCCAGGTTATCGCATCGGAGT | 3.76
TCTAGCAGGCCAGAGGGTCACTAAAGAGGTACGG | 2.66
TCTTGTAGATCAAGCAGGTTAAGAAGGCCTGAGT | 1.15
GTACCAATGTGAATAGGTCGTTGATGAGTAGGCG | -0.162
ACAGCCAGGTGATGAAGGTAACTCAGGCTATCAT | -0.0458
CGAACGAGGGCACGAGTTGATAGCAAATGCCGAT | 1.99
TCGAGTAGGTTATGGGCATTCAGAATGGCGTCGA | 1.47
TCTGCTAGGTCAACGACGGTCAGCTAATCTGCTA | 2.97
TGGATGAGGTTATAAGATCAGGGAACGTTGCAAA | 1.54
